# PubChem BioAssay AID1851 (National Center for Advancing Translational Sciences (NCATS), 2009)
# Values joined by “and” are separate entries in the source; they are usually repeats but may differ in a detail not shown here. Identical values can stand only once. In all, about 16,000 compounds went through this assay and about 2,600 (16%) were called active. Inconclusive results (about 20%) are left out. These entries were drawn from the full list. Values without a mark were called inactive. Calls follow the shape of the dose curve; as a rule, active = well fitted curve in the direction sought with a large enough effect; inconclusive = small, poorly fitted or top-dose-only effect, or effect the other way; inactive = no such curve, though single readings can be large or run the other way.
# Biological target: Cytochrome P450 2D6 (Homo sapiens) (UniProt P10635)
# Experiment: Cytochrome panel assay with activity outcomes
# Conditions: recombinant CYP, pro-luciferin dealkylation, luminescence, p450-cyp2d6; series mostly up to 57.1 µM
# % is scaled to controls: 0 for no effect and ±100 for the full control effect.
# Sequence of Cytochrome P450 2D6 (Homo sapiens) (P10635 whole entry, looked up): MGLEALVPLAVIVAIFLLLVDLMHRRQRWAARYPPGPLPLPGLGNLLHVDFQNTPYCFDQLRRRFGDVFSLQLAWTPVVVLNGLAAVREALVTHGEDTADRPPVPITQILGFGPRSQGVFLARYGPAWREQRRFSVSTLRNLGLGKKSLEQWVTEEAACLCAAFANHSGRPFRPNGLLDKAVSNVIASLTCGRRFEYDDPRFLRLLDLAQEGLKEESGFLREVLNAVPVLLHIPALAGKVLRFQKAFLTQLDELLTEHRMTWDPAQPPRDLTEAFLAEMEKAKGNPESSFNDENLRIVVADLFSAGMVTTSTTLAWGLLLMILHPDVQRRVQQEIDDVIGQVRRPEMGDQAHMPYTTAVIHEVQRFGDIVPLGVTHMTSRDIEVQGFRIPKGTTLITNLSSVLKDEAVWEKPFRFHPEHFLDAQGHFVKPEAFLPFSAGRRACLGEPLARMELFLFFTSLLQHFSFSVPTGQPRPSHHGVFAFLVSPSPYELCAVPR
SMILES,AC50,"activity, negative = inhibition"
Cc1cccc(Nc2ccccc2C(=O)OCC(=O)NCc2ccco2)c1C,inactive,–
CC(C)=CCNc1ncnc2nc[nH]c12,–,10.2% [at 11.4 µM]
Cn1cccc1C(=O)N1CCC2(CCN(Cc3ccccc3)CC2)CC1,7.94 µM (active),–
Cn1c([N+](=O)[O-])cnc1COC(N)=O,inactive,–
CC(=O)c1ccc(NC(=O)C2CC(c3ccc(F)cc3)=NO2)cc1 (stereo unspecified),inactive,–
CC(C)=C1C(=O)C(c2ccccc2)=C2CN3C(=O)N(CCc4ccccc4)C(=O)[C@]3(Cc3ccccc3)[C@H]21,inactive,–
NCCNC(=O)c1ccc(Cl)cc1,inactive,–
NC(N)=N/N=C\c1ccc(O)c(C(=O)O)c1,–,13.4% [at 11.4 µM]
Cc1ccc(S(=O)(=O)N2CCN(C(=O)C3COc4ccccc4O3)CC2)cc1C (stereo unspecified),inactive,–
CCNc1ncc2nc(CCc3ccccc3)c(=O)n(CCC#N)c2n1,0.158 µM (active),–
CCOC(=O)CC1NC(=O)c2ccccc21 (stereo unspecified),inactive,–
COCCn1c(=O)c(-c2ccc(F)c(F)c2)nc2cncnc21,inactive,–
CCSc1ccc2c(c1)N(CCCN1CCN(C)CC1)c1ccccc1S2,2.51 µM (active),–
Cc1cnc(CNc2cc(-c3cccnc3)ncn2)cn1,inactive,–
COc1ccc(S(=O)(=O)N2CCC(C(=O)NCC3CCCO3)CC2)cc1C (stereo unspecified),inactive,–
CC(=O)OCC1=C(C(=O)O)N2C(=O)[C@@H](NC(=O)CSc3ccncc3)[C@@H]2SC1,inactive,–
COc1cc(CNCc2ccccn2)ccc1OCc1ccc(Cl)cc1Cl,12.6 µM (active),–
O=C(Cc1ccc2c(c1)CCCC2)Nc1ccccc1Br,inactive,–
FC(F)(F)c1ccccc1-c1nc(NCc2cccnc2)c2ccccc2n1,15.8 µM (active),–
Cc1c(Cl)cccc1NC(=O)CC1NCCNC1=O (stereo unspecified),inactive,–
COc1ccc(-n2c(-c3cnccn3)n[nH]c2=S)cc1,inactive,–
CN(C)Cc1ccccc1-c1cc(NC2CC2)ncn1,0.0398 µM (active),–
Nc1nonc1-n1nncc1-c1ccccc1,inactive,–
O=c1[nH]c(=O)n([C@@H]2C[C@H](O)[C@H](CO)O2)cc1C(F)(F)F,inactive,–
COC(=O)/C=C/CSC1=N/C(=C/c2ccc(-n3cncn3)cc2)C(=O)N1,14.1 µM (active),–

SMILES,AC50,"activity, negative = inhibition"
C[C@H](N)C(=O)OC(C)(C)Cc1ccc(Cl)cc1,12.6 µM (active),–
N/C(=N\O)C1COc2ccccc2O1 (stereo unspecified),inactive,–
COC(=O)c1ccc(-n2cncn2)c(F)c1,inactive,–
CC1CC2=C(NC(=S)NC2c2ccc(F)cc2)/C(=C/c2ccc(F)cc2)C1 (stereo unspecified),inactive,–
CCOc1cc(NC(=S)NCC2CCCO2)c(OCC)cc1NC(=O)c1cccc(C)c1 (stereo unspecified),inactive,–
COc1cc(Cl)c(C)cc1NC(=O)CNC(=O)Cn1cnc2ccccc2c1=O,inactive,–
Cn1c(=O)n(CC#N)c2ccccc21,inactive,–
C(/C=C\c1ccccc1)=Nc1ccc2c(c1)Cc1ccccc1-2,–,-10.4% [at 11.4 µM]
COc1c(Cl)cc(Cl)cc1CNCCNCC(C)O (stereo unspecified),1.78 µM (active),–
O=C(O)c1cc(=O)c2c(Cl)cc(Cl)cc2[nH]1,inactive,–
Cc1c(Nc2ncccc2C(=O)O)cccc1C(F)(F)F,inactive,–
COCC(=O)Oc1c(S(=O)(=O)c2ccc(C)cc2)c(C)nn1-c1ccccc1,inactive,–
Cc1c(Cl)cccc1NC(=O)CCC(=O)NNC(=O)c1ccco1,inactive,–
Cc1sc(=NC(=O)c2ccco2)n(C)c1-c1ccc(F)cc1,inactive,–
C[C@@H](c1ccccc1)N1C(=O)[C@@H]2[C@H]3C(=CC[C@H]2C1=O)C(=O)[C@H]1O[C@H]1[C@H]3O,–,5.61% [at 11.4 µM]
O=C(CSCc1c(F)cccc1Cl)NCC1CCCO1 (stereo unspecified),inactive,–
CN(C)CCO[C@](C)(c1ccccc1)c1ccccn1,inactive,–
O=C1CC[C@H](N2C(=O)c3ccccc3C2=O)C(=O)N1,inactive,–
COc1ccccc1CN1CC2(CCN(C(=O)c3ccncc3)CC2)C1,0.794 µM (active),–
CNC(=O)c1cc2c(cn1)[nH]c1ccccc12,inactive,–
Nc1ccccc1C#Cc1ccccc1,inactive,–
O=S(=O)(c1ccccc1)N1CCN(c2cc(-c3ccccc3)nc3ncnn23)CC1,inactive,–
CC(=O)c1cn(CCCCCCCCCCn2cc(C(C)=O)c(=O)[nH]c2=O)c(=O)[nH]c1=O,inactive,–
O=C1C[C@H](c2ccccc2)[C@@H](c2ccc(Br)cc2)O1,–,-20.8% [at 11.4 µM]
Cc1cccc(NS(=O)(=O)c2c(C)n[nH]c2C)c1,inactive,–
